Reference: the supplement of paper PMC6897291
Counter-ions that a name gives are not always drawn.

Columns and labels:
U-2932 [1] = assay: growth inhibition by drug alone (1 - RLU/untreated control) (fraction); higher = stronger inhibition; conditions: 177Lu-lilotomab satetraxetan 0 ug/ml
Method in brief: (§1)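 A radiolabelled anti-CD37 antibody conjugate (~600 MBq/mg) was applied for 18 h at 0.5 µg/ml to RIVA and 1 µg/ml to U-2932 cells, with untreated cells run alongside. All cells were washed and seeded at 3,000 cells/well onto library-printed plates at 10/100 nM (RIVA) or 10/1,000 nM (U-2932). Growth inhibition was based on RealTime-Glo luminescence compared with untreated no-drug wells. Daily reads began on day 3 after 1 h at 37°C, with each value being 1 − RLU/mean of the 48 such wells on that plate.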

RIVA [2] = assay: as above; conditions: 177Lu-lilotomab satetraxetan 0 ug/ml
Method in brief: as §1

U-2932 [3] = assay: growth inhibition by drug plus 177Lu-lilotomab satetraxetan (1 - RLU/untreated control) (fraction); higher = stronger inhibition; conditions: 177Lu-lilotomab satetraxetan 1 ug/ml
Method in brief: as §1

RIVA [4] = assay: as above; conditions: 177Lu-lilotomab satetraxetan 0.5 ug/ml
Method in brief: as §1

SMILES	growth inhibition by drug alone (U-2932 [1]; 10 nM, time (day): 3)	growth inhibition by drug alone (U-2932 [1]; 10 nM, time (day): 4)	growth inhibition by drug alone (U-2932 [1]; 10 nM, time (day): 5)	growth inhibition by drug alone (U-2932 [1]; 10 nM, time (day): 6)	growth inhibition by drug alone (U-2932 [1]; 1000 nM, time (day): 3)	growth inhibition by drug alone (U-2932 [1]; 1000 nM, time (day): 4)	growth inhibition by drug alone (U-2932 [1]; 1000 nM, time (day): 5)	growth inhibition by drug alone (U-2932 [1]; 1000 nM, time (day): 6)	growth inhibition by drug alone (RIVA [2]; 10 nM, time (day): 3)	growth inhibition by drug alone (RIVA [2]; 10 nM, time (day): 4)	growth inhibition by drug alone (RIVA [2]; 10 nM, time (day): 5)	growth inhibition by drug alone (RIVA [2]; 10 nM, time (day): 6)	growth inhibition by drug alone (RIVA [2]; 100 nM, time (day): 3)	growth inhibition by drug alone (RIVA [2]; 100 nM, time (day): 4)	growth inhibition by drug alone (RIVA [2]; 100 nM, time (day): 5)	growth inhibition by drug alone (RIVA [2]; 100 nM, time (day): 6)	growth inhibition by drug plus 177Lu-lilotomab satetraxetan (U-2932 [3]; 10 nM, time (day): 3)	growth inhibition by drug plus 177Lu-lilotomab satetraxetan (U-2932 [3]; 10 nM, time (day): 4)	growth inhibition by drug plus 177Lu-lilotomab satetraxetan (U-2932 [3]; 10 nM, time (day): 5)	growth inhibition by drug plus 177Lu-lilotomab satetraxetan (U-2932 [3]; 10 nM, time (day): 6)	growth inhibition by drug plus 177Lu-lilotomab satetraxetan (U-2932 [3]; 1000 nM, time (day): 3)	growth inhibition by drug plus 177Lu-lilotomab satetraxetan (U-2932 [3]; 1000 nM, time (day): 4)	growth inhibition by drug plus 177Lu-lilotomab satetraxetan (U-2932 [3]; 1000 nM, time (day): 5)	growth inhibition by drug plus 177Lu-lilotomab satetraxetan (U-2932 [3]; 1000 nM, time (day): 6)	growth inhibition by drug plus 177Lu-lilotomab satetraxetan (RIVA [4]; 10 nM, time (day): 3)	growth inhibition by drug plus 177Lu-lilotomab satetraxetan (RIVA [4]; 10 nM, time (day): 4)	growth inhibition by drug plus 177Lu-lilotomab satetraxetan (RIVA [4]; 10 nM, time (day): 5)	growth inhibition by drug plus 177Lu-lilotomab satetraxetan (RIVA [4]; 10 nM, time (day): 6)	growth inhibition by drug plus 177Lu-lilotomab satetraxetan (RIVA [4]; 100 nM, time (day): 3)	growth inhibition by drug plus 177Lu-lilotomab satetraxetan (RIVA [4]; 100 nM, time (day): 4)	growth inhibition by drug plus 177Lu-lilotomab satetraxetan (RIVA [4]; 100 nM, time (day): 5)	growth inhibition by drug plus 177Lu-lilotomab satetraxetan (RIVA [4]; 100 nM, time (day): 6)
Nc1nc(Cl)nc2c1ncn2[C@@H]1O[C@H](CO)[C@@H](O)[C@@H]1F [Clofarabine]	0.0673	0.0292	-0.0979	-0.0594	0.929	0.958	0.972	0.979	-0.085	-0.0539	-0.15	-0.383	0.384	0.685	0.781	0.827	0.00886	0.0897	0.102	0.0953	0.925	0.961	0.977	0.985	0.51	0.568	0.575	0.586	0.872	0.923	0.943	0.959
COC(=O)Nc1nc2cc(C(=O)c3cccs3)ccc2[nH]1 [Nocodazole]	0.162	0.111	0.0124	-0.0733	0.959	0.967	0.972	0.977	-0.0176	-0.0388	-0.162	-0.595	0.948	0.956	0.957	0.953	0.00977	0.0511	0.0524	0.13	0.971	0.978	0.982	0.984	0.402	0.532	0.541	0.547	0.956	0.968	0.974	0.979
O=C(O)c1ccc2cc(-c3ccc(O)c(C45CC6CC(CC(C6)C4)C5)c3)ccc2c1	0.159	0.0954	-0.0581	-0.0515	0.757	0.836	0.861	0.877	0.00625	0.0377	-0.0188	-0.334	-0.285	-0.127	-0.181	-0.353	0.108	0.127	0.182	0.221	0.737	0.802	0.838	0.847	0.642	0.675	0.699	0.702	0.404	0.512	0.518	0.526
Cc1ccc(-c2cc(C(F)(F)F)nn2-c2ccc(S(N)(=O)=O)cc2)cc1 [Celecoxib]	-0.0761	-0.0572	-0.00842	0.0336	-0.0323	-0.0104	-0.0383	-0.0538	-0.101	-0.129	-0.153	-0.237	-0.0795	-0.119	-0.157	-0.232	-0.0503	-0.0256	0.0111	0.161	-0.109	-0.0274	0.00456	0.0432	0.337	0.477	0.505	0.512	0.373	0.448	0.453	0.425
Cc1ccc([C@@H]2O[C@H](CO)[C@@H](O)[C@H](O)[C@H]2O)cc1Cc1ccc(-c2ccc(F)cc2)s1 [Canagliflozin]	-0.0178	-0.0268	-0.0429	0.0177	-0.0399	0.00599	-0.0361	-0.0715	-0.0859	-0.106	-0.126	-0.215	0.00364	-0.0271	-0.0583	-0.103	0.00296	0.0208	0.0301	0.162	-0.0686	0.0117	0.0289	0.0944	0.342	0.476	0.499	0.519	0.383	0.437	0.439	0.418
CC1(C)CCC(c2ccc(Cl)cc2)=C(CN2CCN(c3ccc(C(=O)NS(=O)(=O)c4ccc(N[C@H](CCN5CCOCC5)CSc5ccccc5)c(S(=O)(=O)C(F)(F)F)c4)cc3)CC2)C1 [ABT-263 (Navitoclax)]	-0.00418	-0.0018	-0.0135	0.024	0.0839	0.635	0.85	0.894	0.116	0.0668	0.0479	-0.0157	0.977	0.976	0.975	0.974	-0.0296	-0.00166	0.0241	0.15	0.115	0.591	0.816	0.904	0.568	0.593	0.605	0.604	0.984	0.983	0.983	0.983
Cc1nc(N)sc1-c1ccnc(Nc2ccc(N3CCOCC3)cc2)n1	0.00864	-0.0087	-0.0373	-0.101	0.0735	0.00717	0.0172	0.253	-0.0458	-0.131	-0.156	-0.327	-0.0826	-0.139	-0.133	-0.233	-0.0148	0.00212	0.025	0.0655	0.0555	0.0326	0.0942	0.374	0.375	0.481	0.505	0.525	0.398	0.486	0.498	0.487
O=C1CN2Cc3c(ccc(Cl)c3Cl)N=C2N1 [Anagrelide]	0.0875	0.0814	0.0131	-0.134	0.102	0.0873	-0.0302	-0.00421	-0.0185	0.0438	-0.0392	-0.302	-0.0533	0.019	0.0156	-0.0326	0.101	0.141	0.208	0.23	0.0939	0.117	0.178	0.243	0.547	0.616	0.633	0.635	0.54	0.612	0.625	0.631
CN(C)CCOc1ccc(/C(=C(/CCCl)c2ccccc2)c2ccccc2)cc1 [Toremifene Citrate (Fareston, Acapodene)]	0.147	0.112	-0.00292	-0.0137	0.104	0.101	-0.00882	0.0143	0.218	0.188	0.166	-0.0195	0.0631	0.0479	0.00246	-0.0264	0.111	0.144	0.204	0.262	0.0949	0.116	0.163	0.312	0.724	0.722	0.729	0.733	0.696	0.711	0.713	0.72
CC#C[C@]1(O)CC[C@H]2[C@@H]3CCC4=CC(=O)CCC4=C3[C@@H](c3ccc(N(C)C)cc3)C[C@@]21C [Mifepristone (Mifeprex)]	-0.0691	-0.0767	-0.047	0.0535	-0.0327	-0.0148	-0.0455	0.0917	-0.296	-0.283	-0.273	-0.268	-0.146	-0.253	-0.254	-0.235	-0.019	0.0308	0.0649	0.159	-0.0642	-0.00915	0.0416	0.233	0.413	0.477	0.486	0.497	0.391	0.438	0.445	0.436
COC1=CC(c2cc3ccccc3[nH]2)=N/C1=C\c1[nH]c(C)cc1C [Obatoclax mesylate (GX15-070)]	0.114	0.0688	-0.0597	-0.127	0.123	0.0924	0.0457	-0.0101	0.00951	0.024	-0.054	-0.371	-0.444	-0.248	-0.309	-0.6	0.00229	0.0671	0.129	0.144	0.143	0.163	0.242	0.343	0.479	0.58	0.604	0.618	0.201	0.411	0.412	0.435
O=C(O)Cc1cccc(OCCCN(Cc2cccc(C(F)(F)F)c2Cl)CC(c2ccccc2)c2ccccc2)c1	0.116	0.0747	-0.121	-0.11	0.111	0.127	-0.0348	-0.224	0.0962	0.115	0.0874	-0.0108	0.667	0.512	0.515	0.524	0.0517	0.0894	0.143	0.142	0.162	0.224	0.223	0.228	0.667	0.666	0.678	0.677	0.86	0.858	0.874	0.893
CN(c1ncccc1CNc1nc(Nc2ccc3c(c2)CC(=O)N3)ncc1C(F)(F)F)S(C)(=O)=O	0.161	0.0909	0.0358	-0.183	0.299	0.457	0.571	0.694	-0.0233	0.0431	-0.0513	-0.296	-0.0725	0.0108	0.00901	-0.0367	0.066	0.111	0.2	0.224	0.23	0.336	0.426	0.546	0.592	0.636	0.671	0.663	0.458	0.565	0.566	0.569
O=C(NCCS(=O)(=O)c1ccc(C(F)(F)F)cn1)c1ccc(Cl)cc1	-0.00204	-0.0169	-0.0367	-0.101	0.00453	0.00465	-0.0415	0.00213	-0.0219	-0.049	-0.0699	-0.142	-0.409	-0.334	-0.354	-0.458	-0.0322	0.0392	0.0668	0.0664	-0.0112	0.0515	0.0729	0.179	0.548	0.553	0.579	0.579	0.416	0.503	0.517	0.521
